# Hits are enriched below; roughly 4.1% of the tested compounds scored in any of these assays.
# hcDAF-12 act – activators of H. contortus DAF-12 nuclear receptor; AID 652067; HEK293 hcDAF-12 lit1-tk-luc reporter, luminescence; 0% DMSO, 100% Δ7-dafachronic acid; 370,000 tested, 1.4% active; activation, % at 6.8 µM;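 active = activation above the mean of all tested compounds plus 3 SD, cut at about 5.5% in these data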;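 also: 100% = response to 3 µM Δ7-dafachronic acid high control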
# hgDAF-12 ag – agonists of H. glycines DAF-12 nuclear receptor. HEK293 GAL4-hgDAF12 UAS-luciferase reporter, agonist luminescence; normalized to butyrate control. activation, % at 6.8 µM. 370,000 tested, 1.8% active. AID 687014;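 active = activation above a cutoff set at the mean of all screened compounds plus 3 SD, cut at about 10% in these data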;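 also: 0% = DMSO wells and 100% = sodium butyrate wells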
# DAX1 inh-1 – inhibits human nuclear receptor DAX1. HEK293 Gal4-DAX1 luciferase reporter, luminescence. AID 504766. inhibition, % at 6.75 µM. 340,000 tested, 0.99% active;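 active = inhibition above the mean over all tested compounds plus 3 SD, cut at about 4.2% in these data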;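 also: 0% = DAX1-transfected cells with DMSO and 100% = empty-vector control cells with DMSO; inhibition shows as a rise in luminescence from relieved DAX1 repression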
# Target sequence (P51843 207-470 limits assumed): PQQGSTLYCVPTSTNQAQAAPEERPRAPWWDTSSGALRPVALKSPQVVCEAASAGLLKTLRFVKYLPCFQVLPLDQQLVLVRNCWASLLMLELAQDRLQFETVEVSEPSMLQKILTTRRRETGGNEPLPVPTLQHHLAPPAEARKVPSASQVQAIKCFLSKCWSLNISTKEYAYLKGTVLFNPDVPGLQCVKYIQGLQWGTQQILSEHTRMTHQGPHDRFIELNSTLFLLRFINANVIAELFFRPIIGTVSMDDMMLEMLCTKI
# DAX1 inh-2 – inhibitors of DAX1 repression of SF-1 activated StAR promoter; 370,000 tested, 1.1% active; HEK293T StAR-luciferase reporter, SF-1/DAX-1 repression relief; AID 652010; inhibition, % at 6.8 µM;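 active = inhibition above the mean over all tested compounds plus 3 SD, cut at about 3.6% in these data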;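 also: 0% = DAX-1 cells with DMSO and 100% = cells lacking DAX-1 with DMSO; higher inhibition means more luminescence from relief of DAX-1 repression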
# ssDAF12 agonist – activates DAF-12 receptor from parasite S. stercoralis; HEK293 ssDAF-12/GRIP1 lit1-tk-luc reporter, luminescence; % of 3 µM dafachronic acid response; activation, % at 6.8 µM; 370,000 tested, 1% active;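 active = activation above the mean over all tested compounds plus 3 SD, cut at about 0.9% in these data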;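 also: 0% = DMSO-only wells and 100% = 3 µM delta7-dafachronic acid wells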
# * marks the source's active call; other numbers are inactive results; nt = not tested or not shown.
SMILES,hcDAF-12 act,hgDAF-12 ag,DAX1 inh-1,DAX1 inh-2,ssDAF12 agonist
COc1ccc(N(CC(=O)NCCSc2ccccc2)S(=O)(=O)c2ccccc2)c(OC)c1,0,-4,-2,-2,-1
CN(C)c1ccc(Cn2c(=O)n(Cc3ccc(C(=O)NCC4COC4)cc3)c(=O)c3ccccc32)cc1,-2,-1,nt,0,-1
Nc1ccc(S(=O)(=O)N2CCCC2)cc1Cl,0,-3,-1,0,-1
COc1ccccc1NC(=O)/C(C#N)=C/c1ccc(OCCN2CCOCC2)c(OC)c1,nt,nt,1,nt,nt
Cc1ccc(O)c(NC(=O)C2=CC(c3ccco3)=NS(=O)(=O)N2C)c1,0,0,0,0,-1
COc1ccc(OC(=O)NCCc2ccccc2)cc1,2,13*,2,0,0
CCCC(=O)N1CCN(c2ccc(NC(=O)c3ccco3)cc2)CC1,0,3,0,0,-1
NC(=O)c1ccc(Oc2ccc(C(N)=O)cc2)cc1,-2,-1,5.2*,0,-1
COC[C@@H]1CCCN1c1cccc2c1S(=O)(=O)N(C1CC1)CC[C@@H](C)O2,-2,1,nt,-1,-1
Cc1ccc2nc(-c3ccc(-c4ccccn4)s3)cn2c1,4,12*,4,1,0
CN1CCN(c2ccc3c(c2)Oc2ccccc2CN(Cc2cn(Cc4cccc(C(F)(F)F)c4)nn2)S3(=O)=O)CC1,-3,-2,nt,-1,-1
COc1ccc(Cc2c(-c3ccc(F)cc3)nc3cc(C)c(Br)c(C)n23)c(C)c1,5.7*,10,nt,1,2.2*
Cc1cccc(/C=N/NC(=O)c2ccc(Br)cc2)c1,4,12*,2,2,0
CCCCCc1c(C)nc(SCC(=O)O)[nH]c1=O,-1,0,1,1,-1
COC(=O)CCC(=O)N1C2=NC3=C(C(=O)N(Cc4ccc5c(c4)OCO5)C3=O)C3N(C)c4ccccc4[C@]23C[C@H]1CO (stereo partly specified),-1,1,nt,-1,-1
C/C(=N\NC(=O)c1ccccc1N)c1ccc(NC(=O)Cc2ccccc2)cc1,3,8,6.9*,2,1
CCOC(=O)c1c(C)[nH]c(C(=O)OCCOc2ccccc2C)c1C,4,11*,3,3,0
O=c1[nH]c2c(s1)C=Nc1ccccc1N2,6.2*,8,1,3,0
COC(=O)c1cc(-c2ccccc2OC)c(=O)n2c1CCC2,1,3,nt,-1,-2
COC(=O)C1=C(C)N(Cc2ccc(C(F)(F)F)cc2)C(=NCc2ccccc2C(F)(F)F)NC1c1ccccc1 (stereo unspecified),0,-2,nt,0,-1
CCOc1ccc(NC(=O)C(c2ccccn2)N(C(=O)CCl)c2ccc(OCC)cc2)cc1 (stereo unspecified),nt,nt,3,nt,nt
Cc1cc2nc(-c3ccccc3)c(Cc3cccc(Cl)c3)n2c(C)c1Br,3,11*,nt,1,0
O=C(O)c1ccc(Oc2nc3ccccc3s2)cc1,5,8,2,2,1.2*
CCOC(=O)Cn1c(-c2cccnc2)nc(-c2ccccc2)c1-c1ccccc1,-3,2,-2,-1,-1
COc1ccc(/[N+]([O-])=C/c2ccco2)cc1,2,10*,3,2,0
SMILES,hcDAF-12 act,hgDAF-12 ag,DAX1 inh-1,DAX1 inh-2,ssDAF12 agonist
COc1cc(=O)[nH]c(SC(C)C(=O)Nc2ccc3ccccc3c2)n1 (stereo unspecified),3,0,0,0,0
COc1ccc(OC)c(NC(=S)N2CCC(C(O)(c3ccccc3)c3ccccc3)CC2)c1,1,1,0,0,-2
Cc1ccc(O)c(NC(=O)c2onc(C)c2Cl)c1,6.0*,4,3,0,1.8*
Cc1ccc(C)c(NC(=O)CN2C(=O)CCSc3ccccc32)c1,-4,-4,nt,0,-1
CC(=O)NCCC1CCN(C(=O)C2CCC(=O)N(C3CCCC3)C2)CC1 (stereo unspecified),0,-2,0,0,1.6*
COC(=O)c1sc(NC(=O)CSc2nnnn2C)nc1C,5.6*,10,0,1,0
Cc1ccc(O)c(NC(=S)NC(=O)/C=C/c2ccccc2)c1,0,-1,1,0,-1
COc1ccc(NC(=O)C(c2ccc(C#N)cc2)n2c(=O)c(-c3cc4ccccc4[nH]3)nc3ccccc32)cc1 (stereo unspecified),2,5,nt,-1,-1
N/C(=N\OC(=O)c1ccco1)c1cccc(Br)c1,6.1*,8,2,3,0
CCc1cc(C(=O)Cc2nc3ccccc3s2)c(O)cc1OCC(=O)O,4,0,0,1,0.9*
CCSc1ccc(-c2cccc([N+](=O)[O-])c2)nn1,6.2*,13*,0,2,0
O=C(NC(=S)Nc1ccc2c(c1)OCCO2)c1cccc2ccccc12,0,3,0,0,-1
Cc1ccc(S(=O)(=O)SCCCSS(=O)(=O)c2ccc(C)cc2)cc1,-1,-2,-1,-1,-1
N#CC1=C(SCC(=O)c2ccccc2)NC2=C(C(=O)CCC2)C1c1ccco1 (stereo unspecified),2,13*,0,-1,-1
Cc1nnc(SC(C)C(=O)Nc2ccc3ccccc3c2)[nH]c1=O (stereo unspecified),6,4,2,0,1.3*
Nc1ccc2c(c1)Cc1cc(Cl)c(Cl)cc1-2,1,10,1,-1,0
O=S1(=O)c2ccc(N3CC[C@@H](O)C3)cc2O[C@@H]2CCN1C2,-2,0,nt,-1,-1
Cc1cccc(NC(=O)Nc2ccc(C#N)cc2)n1,-3,6,-2,-1,-2
CSc1ccccc1OCc1cc(C(=O)NC(C)c2cnn(C)c2)no1 (stereo unspecified),2,2,1,0,-1
COc1ccc(-c2nc(-c3cccnc3)no2)cc1,5,11*,1,3,1.3*
COC(=O)[C@]12C[C@H](CC(=O)N3CCOCC3)C(=O)N(CCc3ccc(OC)c(OC)c3)C1=C[C@H](C1CCCC1)O[C@@H]2C,-1,3,nt,0,-2
O=C(Nc1ccc2c(c1)CCC2)c1ccc(Br)o1,5.8*,13*,3,2,0
Cc1ccc2nc(=O)c(NNc3ccccc3)cnc2c1,0,6,0,1,1.0*
COc1ccc(C2=NCCn3nc4cc([N+](=O)[O-])ccc4c32)cc1,5.8*,1,-1,1,-1
CN1CCN(c2ccncc2S(=O)(=O)N2CCCCC2)CC1,0,1,4.9*,0,-1
CCOC(=O)c1c(C)[nH]c(C(=O)OCc2ccccc2F)c1C,6.3*,13*,5.5*,3,0

# Screens as filed in PubChem BioAssay.
